Reference: the supplement of paper PMC10849652
Targets with a hit are over-represented here; the source holds about 7,900 in all. About 0.6% of all pairs of compound and target were hits. A number with no mark means an inactive call.

Key:
Assay in all cases: log2 fold change, soluble protein after heating vs DMSO (PISA); higher = thermal stabilisation; K562 cells, 10 uM, 30 min; active = over 0.2 and 3.5 SD of the protein, either way, in both replicates (recomputed)
[1] = compound: CC[C@@H]1C(=O)N(C)c2cnc(Nc3ccc(C(=O)NC4CCN(C)CC4)cc3OC)nc2N1C1CCCC1
Summary of the method: (§1)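 K562 cells (2×10^6 cells/mL) were treated with 10 μM compound for 30 min, and aliquots were heated for 3 min over 48°C-58°C. Pooled aliquots were extracted in PBS with 0.5% NP-40 at 4°C, and the supernatant after 21,000xg for 90 min was measured by TMTpro 16plex LC-MS/MS with channel sums equalised. Reported thermal stability, relative to control samples and from duplicates, is a log2 fold change.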

[2] = compound: CC[C@@H]1C(=O)N(C)c2cnc(Nc3ccc(C(=O)N[C@H]4CC[C@H](N5CCN(CC6CC6)CC5)CC4)cc3OC)nc2N1C(C)C [volasertib]
Summary of the method: as §1

[3] = compound: CC[C@H](C)N1C=C(C2=C(C=C(C=C21)C3=CN=C(C=C3)N4CCNCC4)C(=O)NCC5=C(C=C(NC5=O)C)C)C
Summary of the method: as §1

[4] = compound: CC[C@H](C)[C@@H](C(=O)N[C@@H]([C@@H](C)O)C(=O)N[C@@H](CC(C)C)C(=O)[C@]1(CO1)C)NC(=O)[C@H]([C@@H](C)CC)N(C)C(=O)C [epoxomicin]
Summary of the method: as §1

[5] = compound: CCn1c(C(=O)N(C2CC2)C2CC2)cc2c3c(ncn3C)c(Nc3cc(C)n(C)n3)nc21
Summary of the method: as §1

[6] = compound: CN(CCOC1=CC=C(C=C1)C[C@H]2C(=O)NC(=O)S2)C3=CC=CC=N3 (racemic) [rosiglitazone]
Summary of the method: as §1

[7] = compound: CN1C2=C(C3=C1C(=O)N(N=C3)CC4=CC(=CC=C4)N)SC(=C2)S(=O)C
Summary of the method: as §1

[8] = compound: CCn1cc(-c2ccnc3[nH]c(-c4cccc(CN(C)C)c4)cc23)c(-c2ccc(NC(=O)N(C)C)cc2)n1
Summary of the method: as §1

[9] = compound: CN(C)CC(=O)Nc1ccc2[nH]c(=O)c3ccccc3c2c1
Summary of the method: as §1

[10] = compound: CN1CCC(CNc2ccc3ncc(-c4cccc(OC(F)(F)F)c4)n3n2)CC1
Summary of the method: as §1

Chain of UniProt O43818 (O43818 whole entry, looked up): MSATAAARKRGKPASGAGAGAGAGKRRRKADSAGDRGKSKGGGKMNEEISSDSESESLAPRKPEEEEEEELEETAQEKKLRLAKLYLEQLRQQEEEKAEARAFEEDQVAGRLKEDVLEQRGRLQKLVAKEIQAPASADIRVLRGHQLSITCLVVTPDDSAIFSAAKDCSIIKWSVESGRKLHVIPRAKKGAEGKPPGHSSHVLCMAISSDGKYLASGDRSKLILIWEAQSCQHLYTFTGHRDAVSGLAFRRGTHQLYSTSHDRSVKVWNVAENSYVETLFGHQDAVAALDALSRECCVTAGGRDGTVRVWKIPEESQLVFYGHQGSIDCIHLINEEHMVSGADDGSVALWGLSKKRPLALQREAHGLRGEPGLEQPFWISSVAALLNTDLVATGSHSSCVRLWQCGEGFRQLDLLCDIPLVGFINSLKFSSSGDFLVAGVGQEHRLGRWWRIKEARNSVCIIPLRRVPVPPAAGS
Chain of UniProt Q5TA31 (Q5TA31 whole entry, looked up): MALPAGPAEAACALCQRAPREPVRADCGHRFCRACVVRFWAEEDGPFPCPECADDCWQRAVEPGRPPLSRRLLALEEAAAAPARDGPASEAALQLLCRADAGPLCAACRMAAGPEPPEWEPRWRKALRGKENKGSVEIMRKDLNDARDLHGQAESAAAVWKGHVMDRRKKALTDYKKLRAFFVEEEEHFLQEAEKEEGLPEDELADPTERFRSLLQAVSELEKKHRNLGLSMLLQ
Chain of UniProt O75056 (O75056 whole entry, looked up): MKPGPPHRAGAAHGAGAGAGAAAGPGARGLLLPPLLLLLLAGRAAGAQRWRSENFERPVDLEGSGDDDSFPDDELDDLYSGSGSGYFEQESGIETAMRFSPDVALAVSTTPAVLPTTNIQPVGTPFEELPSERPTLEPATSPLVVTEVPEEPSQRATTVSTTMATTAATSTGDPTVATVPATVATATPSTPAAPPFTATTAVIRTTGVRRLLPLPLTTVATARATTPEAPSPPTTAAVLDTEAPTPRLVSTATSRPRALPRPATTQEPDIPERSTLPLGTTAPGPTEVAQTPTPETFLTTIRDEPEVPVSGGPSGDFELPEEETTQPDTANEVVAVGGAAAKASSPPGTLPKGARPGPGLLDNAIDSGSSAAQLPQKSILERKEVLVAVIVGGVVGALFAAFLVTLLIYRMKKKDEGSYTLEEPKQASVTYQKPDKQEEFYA
Chain of UniProt Q9UKL0 (Q9UKL0 whole entry, looked up): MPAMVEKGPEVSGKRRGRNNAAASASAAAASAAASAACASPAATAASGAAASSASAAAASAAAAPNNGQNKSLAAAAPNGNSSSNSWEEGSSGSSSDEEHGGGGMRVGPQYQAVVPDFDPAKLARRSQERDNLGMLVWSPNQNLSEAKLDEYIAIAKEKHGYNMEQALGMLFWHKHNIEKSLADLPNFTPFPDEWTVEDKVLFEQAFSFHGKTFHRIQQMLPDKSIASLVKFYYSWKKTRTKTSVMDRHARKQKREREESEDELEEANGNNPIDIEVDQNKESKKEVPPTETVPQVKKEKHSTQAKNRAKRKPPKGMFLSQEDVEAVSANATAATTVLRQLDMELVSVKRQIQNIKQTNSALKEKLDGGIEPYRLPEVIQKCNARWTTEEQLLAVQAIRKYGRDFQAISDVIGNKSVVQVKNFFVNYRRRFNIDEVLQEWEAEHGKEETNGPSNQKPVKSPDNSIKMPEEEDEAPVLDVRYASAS
Chain of UniProt Q6R327 (Q6R327 whole entry, looked up): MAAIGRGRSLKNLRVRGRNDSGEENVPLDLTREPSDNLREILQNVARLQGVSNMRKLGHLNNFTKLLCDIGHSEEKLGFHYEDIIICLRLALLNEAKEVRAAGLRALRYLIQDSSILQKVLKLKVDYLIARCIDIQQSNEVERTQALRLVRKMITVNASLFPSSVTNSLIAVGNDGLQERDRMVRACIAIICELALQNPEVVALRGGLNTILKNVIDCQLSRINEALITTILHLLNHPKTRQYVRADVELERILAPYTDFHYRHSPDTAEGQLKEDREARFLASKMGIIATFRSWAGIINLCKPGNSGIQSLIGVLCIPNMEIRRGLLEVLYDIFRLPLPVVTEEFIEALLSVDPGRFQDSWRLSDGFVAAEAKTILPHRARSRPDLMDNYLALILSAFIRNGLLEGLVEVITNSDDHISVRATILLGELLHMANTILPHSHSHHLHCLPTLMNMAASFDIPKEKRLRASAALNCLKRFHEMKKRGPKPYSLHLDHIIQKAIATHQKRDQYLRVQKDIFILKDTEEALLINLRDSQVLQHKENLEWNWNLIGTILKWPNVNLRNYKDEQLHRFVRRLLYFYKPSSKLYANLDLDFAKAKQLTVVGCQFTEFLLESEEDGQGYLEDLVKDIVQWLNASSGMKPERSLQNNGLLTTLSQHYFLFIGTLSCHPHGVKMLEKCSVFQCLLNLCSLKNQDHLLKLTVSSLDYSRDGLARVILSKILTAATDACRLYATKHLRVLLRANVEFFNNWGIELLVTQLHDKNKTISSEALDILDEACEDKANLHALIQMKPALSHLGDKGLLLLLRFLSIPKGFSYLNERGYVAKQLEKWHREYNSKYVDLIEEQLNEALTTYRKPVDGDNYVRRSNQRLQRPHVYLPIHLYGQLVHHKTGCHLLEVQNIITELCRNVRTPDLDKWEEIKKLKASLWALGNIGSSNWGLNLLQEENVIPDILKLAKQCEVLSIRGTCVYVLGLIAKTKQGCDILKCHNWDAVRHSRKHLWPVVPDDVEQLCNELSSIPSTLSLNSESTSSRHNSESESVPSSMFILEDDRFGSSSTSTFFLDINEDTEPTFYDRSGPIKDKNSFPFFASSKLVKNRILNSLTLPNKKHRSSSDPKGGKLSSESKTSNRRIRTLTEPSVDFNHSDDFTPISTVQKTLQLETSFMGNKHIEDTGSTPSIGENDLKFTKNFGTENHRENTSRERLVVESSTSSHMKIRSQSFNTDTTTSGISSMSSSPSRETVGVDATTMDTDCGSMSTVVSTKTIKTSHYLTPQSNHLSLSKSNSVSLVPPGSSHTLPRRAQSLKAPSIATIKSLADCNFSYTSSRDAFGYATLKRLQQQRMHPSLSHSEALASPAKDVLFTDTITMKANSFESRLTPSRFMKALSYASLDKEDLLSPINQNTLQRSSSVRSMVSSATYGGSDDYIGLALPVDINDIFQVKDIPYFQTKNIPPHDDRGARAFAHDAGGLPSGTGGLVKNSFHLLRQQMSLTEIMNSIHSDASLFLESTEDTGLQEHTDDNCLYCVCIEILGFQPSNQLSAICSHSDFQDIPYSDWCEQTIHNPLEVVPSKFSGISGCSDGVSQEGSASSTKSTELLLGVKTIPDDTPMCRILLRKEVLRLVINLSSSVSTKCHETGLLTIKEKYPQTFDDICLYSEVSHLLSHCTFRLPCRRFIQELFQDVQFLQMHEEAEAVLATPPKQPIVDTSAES
Chain of UniProt O75446 (O75446 whole entry, looked up): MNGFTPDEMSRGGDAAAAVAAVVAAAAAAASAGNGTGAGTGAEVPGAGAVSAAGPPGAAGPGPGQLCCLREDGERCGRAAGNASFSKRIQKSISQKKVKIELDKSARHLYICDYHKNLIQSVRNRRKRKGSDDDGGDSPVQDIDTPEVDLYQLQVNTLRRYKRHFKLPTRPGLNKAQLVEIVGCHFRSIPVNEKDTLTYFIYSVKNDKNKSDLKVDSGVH
Chain of UniProt Q8IZV5 (Q8IZV5 whole entry, looked up): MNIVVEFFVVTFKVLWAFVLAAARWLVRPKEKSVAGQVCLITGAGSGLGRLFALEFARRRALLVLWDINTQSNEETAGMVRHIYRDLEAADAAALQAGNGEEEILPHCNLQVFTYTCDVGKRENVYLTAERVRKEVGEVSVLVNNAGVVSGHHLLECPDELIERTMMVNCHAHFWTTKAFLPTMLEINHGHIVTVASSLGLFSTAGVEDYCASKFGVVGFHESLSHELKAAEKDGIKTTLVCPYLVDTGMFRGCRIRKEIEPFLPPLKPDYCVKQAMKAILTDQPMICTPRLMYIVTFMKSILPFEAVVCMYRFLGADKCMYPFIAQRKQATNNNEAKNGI
Chain of UniProt P60903 (P60903 whole entry, looked up): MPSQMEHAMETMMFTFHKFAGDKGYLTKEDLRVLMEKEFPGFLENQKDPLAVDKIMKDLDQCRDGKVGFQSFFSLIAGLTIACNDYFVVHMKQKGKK
Chain of UniProt Q5VUM1 (Q5VUM1 whole entry, looked up): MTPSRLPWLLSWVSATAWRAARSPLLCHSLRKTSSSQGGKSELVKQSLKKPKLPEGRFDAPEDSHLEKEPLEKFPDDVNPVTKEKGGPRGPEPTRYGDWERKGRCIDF

Target	log2 fold change [1]	log2 fold change [2]	log2 fold change [3]	log2 fold change [4]	log2 fold change [5]	log2 fold change [6]	log2 fold change [7]	log2 fold change [8]	log2 fold change [9]	log2 fold change [10]
SDHAF4 (UniProt Q5VUM1)	0.013	0.075	-0.045	-0.066	0.162	0.048	-0.014			
RHOXF2 (UniProt Q9BQY4)	0.014	0.061	-0.046	0.024	-0.079	-0.013	0.074	0.086	-0.028	-0.073
RCOR1 (UniProt Q9UKL0)	0.116	0.001	0.212	0.002	-0.002	0.077	-0.024	-0.033	0.006	-0.037
SCAMP2 (UniProt H3BUB6)	-0.015	-0.006	-0.092	-0.157	-0.058	-0.034	0.064		-0.201	
RRP9 (UniProt O43818)	0.09	0.148	-0.049	-0.107	-0.017	-0.129	0.039	0.136	-0.113	0.236
ROCK1 (UniProt Q13464)	-0.005	-0.083	0.005	-0.011	0.002	0.042	0.031	-0.05	-0.011	0.096
RAB3IL1 (UniProt E9PK89)	-0.012	-0.137	0.25	0.109	-0.138	0.017		-0.555 (active)	0.035	-0.342
RBBP6 (UniProt Q7Z6E9)	-0.061	-0.068	0.013	-0.001	-0.023	0.014		-0.003	0.024	-0.014
RICTOR isoform 3 (UniProt Q6R327)	-0.271	-0.758 (active)	-0.033	0.064	-0.585		0.265	-0.083		-0.169
RPS16 (UniProt P62249)	0.125	0.388	0.044	-0.118	0.026	-0.072	0.112	0.124	-0.085	0.1
SDHC (UniProt Q99643)	0.042	0.036	-0.1	0.205	0.018	0.064	-0.068	0	0.264	0.023
RNF187 (UniProt Q5TA31)	0.155	0.074	0.061	0.15	-0.061	0.004	-0.104	0.002	0.24	-0.073
RDH10 (UniProt Q8IZV5)	0.068	0.037	0.034	-0.026	-0.056	0.021	-0.19	0.021	-0.006	0.09
RPS3 (UniProt E9PJN9)	0.098						0.088	-0.125		0.089
RNF167 (UniProt Q9H6Y7)		0.003	-0.043	0.039	0.103	-0.019	0.05	0.057	-0.008	-0.097
SDC3 (UniProt O75056)	0.223		0.067	0.005			-0.017	-0.401	0.006	0.632
SEMG2 (UniProt Q02383)	0.043		0.15	0.06		0.049		0.035		0.058
SLC12A5 (UniProt Q9H2X9)	-0.007	-0.033		-0.162	0.002	-0.022	0.316		-0.013	
S100A10 (UniProt P60903)	0.284	-0.048	0.145			-0.094		-0.056		-0.026
SCLT1 (UniProt Q96NL6)			-0.066			0.01	-0.089	-0.116	-0.013	-0.029
SCO2 (UniProt O43819)	-0.109	-0.346		-0.055	0.042	0.034	-0.014	-0.051	0.039	-0.187
RPS19 (UniProt M0R2L9)		0.492	-0.256							
RMDN2 isoform 2 (UniProt Q96LZ7)			0.068						-0.167	
RCOR3 isoform 3 (UniProt Q9P2K3)	0.005	-0.068	-0.078		-0.074	0.037	0.02	-0.294	0.038	-0.011

Target	log2 fold change [1]	log2 fold change [2]	log2 fold change [3]	log2 fold change [4]	log2 fold change [5]	log2 fold change [6]	log2 fold change [7]	log2 fold change [8]	log2 fold change [9]	log2 fold change [10]
RALGPS2 (UniProt Q86X27)	0.139			-0.247	0.145	-0.082	0.137	-0.203	-0.059	0.082
SH3PXD2B (UniProt A1X283)	-2.01 (active)		-0.068	0.048	0.014	-0.008		0.097	-0.019	-1.2 (active)
RPAIN isoform 8 (UniProt Q86UA6)		-0.718 (active)		-0.118		-0.021	-0.044		-0.076	
RNF26 (UniProt Q9BY78)						-0.131		0.077	0.017	-1.04 (active)
RNF220 isoform 3 (UniProt Q5VTB9)		-0.31			-0.001					
RPS3A (UniProt D6R9B6)							0.247			
SAMD4B (UniProt Q5PRF9)		0.078	-0.047	0.02	-0.124	-0.008	0.089	0.023		-0.308
RUFY3 isoform 3 (UniProt Q7L099)	-0.135	-0.149	-0.071		-0.046		-0.015	0.079	0.011	-0.048
RPS6KA5 (UniProt O75582)	0.024	-0.529		0.048	-0.127					
RPS6KA3 (UniProt P51812)		-0.174	0.065	0.027	0.066	0.052	-0.043	-0.049	0.016	-0.192
RNF41 (UniProt Q9H4P4)	0.044					-0.073				
RABGAP1L isoform 5 (UniProt Q5R372)		0.01	0.074	-0.085	0.017	0.046	0.059			
SEPTIN5 (UniProt G3XAH0)		0.097	0.074	0.049	-0.021	0.056	-0.079	0.211	0.011	0.075
RBM48 isoform 2 (UniProt Q5RL73)		-0.003	0.002	0.003	0.13	0.006		0.078		0.114
RAF1 isoform 2 (UniProt P04049)	0.135	-0.361		-0.003	0.034	0.042	-0.129	-0.241	0.028	-0.222
RAD50, A0A494C0Y7	0.077	-0.109				-0.001	0.097	0.033	0.055	0.04
RAPGEF4 (UniProt Q8WZA2)	-0.13			-0.038	-0.136	0.065	-0.036		-0.011	
SAFB2 (UniProt K7EQU4)			-0.095	-0.11		-0.269				
RNF185 (UniProt Q96GF1)	-0.041	-0.101	-0.06		0.02	-0.075		-0.003	0.028	0.09
SAP30 (UniProt O75446)		0.042	-0.039	-0.109	0.115		0.175	-0.051	0.013	0.064
RBM6 (UniProt P78332)		-0.148	0.094				0.109	0.148		0.175
RBMY1E (UniProt A6NEQ0)	-0.068	-0.236	-0.034		-0.134	-0.058		0.084		-0.199
SIK3 (UniProt H0Y4E8)	0.032	-0.109	-0.02		-0.058		-0.019	-0.065	-0.111	-0.071
